We go through 22 compounds from PubChem BioAssay (NCATS).

The target of test [1] is D(1A) dopamine receptor (Homo sapiens) (UniProt P21728). Briefly: HTS Assay for Allosteric Agonists of the Human D1 Dopamine Receptor: Primary Screen for Agonists (AID 488981). Further: potency means the concentration at half of the fitted maximal effect. On activation: 0% is about no effect. In short, it runs like this:
(§1)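 Tetracycline-induced HEK293 Trex D1 cells with forced coupling to calcium, loaded with no-wash calcium dye; kinetic fluorescence read 180 s after compound addition for agonism, then a further 180 s after an EC20 dopamine challenge for potentiation.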

For test [2] the target is unchanged. Briefly: HTS Assay for Allosteric Agonists of the Human D1 Dopamine Receptor: Primary Screen for Potentiators (AID 488982). Further: 0% is about no effect. In short, it runs like this: as §1
The target is the same in test [3]. Briefly: HTS Assay for Allosteric Agonists of the Human D1 Dopamine Receptor: Primary Screen for Antagonists (AID 488983).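 Further: calcium flux response to an EC80 dopamine challenge measured with no-wash dye; on the % scale 0 is the no-effect control and ±100 the full control effect; nearly all actives have a fitted effect of over 65% in size.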 In short, it runs like this:
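Cells are induced with tetracycline and incubated overnight at 30 C, then loaded with calcium dye for 30 to 90 minutes at room temperature. Compound addition is followed by a 180 s read, then an EC80 dopamine addition and another 180 s read.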

Test [4] deals with ATP-dependent 6-phosphofructokinase (Trypanosoma brucei brucei) (UniProt O15648). Briefly: qHTS Assay to Find Inhibitors of T. brucei phosphofructokinase: hit validation (AID 492961).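 Further: luminescence reports ADP formed as PFK phosphorylates fructose-6-phosphate with ATP; series mostly up to about 51 µM; on the % scale 0 is the no-effect control and ±100 the full control effect.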 The procedure, abridged:
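Compounds titrated; %activity normalized to 0x and 1x enzyme controls, curve-fitted. Readout: ADP-Glo luminescence after 45 min room-temperature reaction of 1.25 nM PFK, 0.1 mM ATP, 0.5 mM F6P, pH 8.0.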
In general terms: In qHTS, concentration-response curves come from the screen itself.

A short description of test [5]: Validation screen for small molecules that induce genotoxicity in human embryonic kidney (HEK293T) cells expressing luciferase-tagged ELG1 (AID 493106). Further: 0% is about no effect. In short, it runs like this:
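Luminescence from an ELG1-luciferase fusion serves as the read-out, rising when genetic stress elevates ELG1 protein. HEK293T reporter cells (2,000 per well) received 23 nL compound, incubated 16 hr at 37 °C, then ONE-Glo for 30 min at room temperature.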

The target of test [6] is ATPase family AAA domain-containing protein 5 (Homo sapiens) (UniProt Q96QE3). Briefly: Validation screen for small molecules that inhibit ELG1-dependent DNA repair in human embryonic kidney (HEK293T) cells expressing luciferase-tagged ELG1 (AID 493107). Further: nearly all actives have a fitted effect of over 70% in size. Further: potency means the concentration at half of the fitted maximal effect. The procedure, abridged:
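Luminescence from ONE-Glo, developed 30 min at room temperature, served as read-out of ELG1-luciferase levels. Beforehand, reporter HEK293T cells received 5-fluorouridine plus test compound for 16 hr at 37 °C.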

A short description of test [7]: Nrf2 qHTS screen for inhibitors: Validation (AID 493153; active means well fitted inhibition curve with a large enough effect in the main read-out, with a control signal flat, not every such curve was filed as active). The note with it: Potency: luciferase luminescence; viability change: measured here: cytotoxicity max response. In short, it runs like this:
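Luminescence from an ARE-firefly luciferase reporter in A549 cells gives Nrf2 inhibition; an earlier CellTiter-Fluor fluorescent read flags cytotoxicity. Cells in 5% FBS OPTI-MEM received compound dilution series for 18-24 h at 37°C.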

Test [8] deals with Thyrotropin-releasing hormone receptor (Homo sapiens) (UniProt P34981). Briefly: qHTS for Small Molecule Agonists and Allosteric Enhancers of Human TRH Receptor: Validation Screen for Agonists (AID 493127;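 active means calcium activation more than 3 SD above the typical response in the agonist read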;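 further: intracellular calcium rise by fluo-8 fluorescence before TRH EC20 addition; 0% is about no effect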). The note with it: TRH receptor agonist cell assay; at 2 µM; stronger effect = higher value. The procedure, abridged:
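Cells 2000/well, 10% FCS, 18 h 33.5C/5% CO2 → fluo-8 Ca dye, RT 30 min–1.5 h → FDSS baseline 10 × 1 s → compound added → 230 cycles (1 s/cycle) agonist mode. TRH controls.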

Several values for one entry are separate records, joined by “and”; a condition that tells them apart may be missing. Identical values can stand only once. Results filed as inconclusive are left out. Activity calls are given as the source filed them. Unless noted, the call rests on the fitted dose curve; in most records, active means well fitted curve in the direction sought with a large enough effect; inconclusive means small, poorly fitted or top-dose-only effect, or another doubt; inactive means no such curve, though single readings can be large; an effect the other way counts as inactive or inconclusive.

ATP-dependent 6-phosphofructokinase (Trypanosoma brucei brucei), sequence (O15648 whole entry, looked up): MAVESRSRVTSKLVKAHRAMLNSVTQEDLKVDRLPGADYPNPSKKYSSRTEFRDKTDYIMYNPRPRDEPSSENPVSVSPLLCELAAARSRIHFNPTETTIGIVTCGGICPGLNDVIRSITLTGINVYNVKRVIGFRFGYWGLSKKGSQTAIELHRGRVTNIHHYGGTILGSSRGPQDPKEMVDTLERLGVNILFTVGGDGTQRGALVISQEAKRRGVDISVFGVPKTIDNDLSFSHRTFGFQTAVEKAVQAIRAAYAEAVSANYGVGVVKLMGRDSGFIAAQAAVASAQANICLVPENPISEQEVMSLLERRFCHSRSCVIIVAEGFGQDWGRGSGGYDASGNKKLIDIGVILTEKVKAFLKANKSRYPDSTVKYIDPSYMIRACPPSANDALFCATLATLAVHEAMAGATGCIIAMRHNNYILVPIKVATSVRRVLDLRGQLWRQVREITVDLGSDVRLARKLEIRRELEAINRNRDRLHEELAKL
D(1A) dopamine receptor (Homo sapiens), sequence (P21728 whole entry, looked up): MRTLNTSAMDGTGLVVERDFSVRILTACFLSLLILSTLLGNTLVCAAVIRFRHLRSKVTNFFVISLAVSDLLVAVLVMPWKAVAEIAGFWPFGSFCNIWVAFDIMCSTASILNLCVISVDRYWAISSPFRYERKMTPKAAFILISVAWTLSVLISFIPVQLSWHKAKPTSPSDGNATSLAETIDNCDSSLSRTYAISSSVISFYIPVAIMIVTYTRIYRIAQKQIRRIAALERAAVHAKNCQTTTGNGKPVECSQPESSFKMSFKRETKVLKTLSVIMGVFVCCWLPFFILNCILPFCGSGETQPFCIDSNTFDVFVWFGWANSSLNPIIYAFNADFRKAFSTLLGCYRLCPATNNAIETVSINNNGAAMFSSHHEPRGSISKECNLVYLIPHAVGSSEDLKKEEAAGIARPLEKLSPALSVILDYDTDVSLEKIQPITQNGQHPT
ATPase family AAA domain-containing protein 5 (Homo sapiens), sequence (Q96QE3 whole entry, looked up, the tested form may be a part): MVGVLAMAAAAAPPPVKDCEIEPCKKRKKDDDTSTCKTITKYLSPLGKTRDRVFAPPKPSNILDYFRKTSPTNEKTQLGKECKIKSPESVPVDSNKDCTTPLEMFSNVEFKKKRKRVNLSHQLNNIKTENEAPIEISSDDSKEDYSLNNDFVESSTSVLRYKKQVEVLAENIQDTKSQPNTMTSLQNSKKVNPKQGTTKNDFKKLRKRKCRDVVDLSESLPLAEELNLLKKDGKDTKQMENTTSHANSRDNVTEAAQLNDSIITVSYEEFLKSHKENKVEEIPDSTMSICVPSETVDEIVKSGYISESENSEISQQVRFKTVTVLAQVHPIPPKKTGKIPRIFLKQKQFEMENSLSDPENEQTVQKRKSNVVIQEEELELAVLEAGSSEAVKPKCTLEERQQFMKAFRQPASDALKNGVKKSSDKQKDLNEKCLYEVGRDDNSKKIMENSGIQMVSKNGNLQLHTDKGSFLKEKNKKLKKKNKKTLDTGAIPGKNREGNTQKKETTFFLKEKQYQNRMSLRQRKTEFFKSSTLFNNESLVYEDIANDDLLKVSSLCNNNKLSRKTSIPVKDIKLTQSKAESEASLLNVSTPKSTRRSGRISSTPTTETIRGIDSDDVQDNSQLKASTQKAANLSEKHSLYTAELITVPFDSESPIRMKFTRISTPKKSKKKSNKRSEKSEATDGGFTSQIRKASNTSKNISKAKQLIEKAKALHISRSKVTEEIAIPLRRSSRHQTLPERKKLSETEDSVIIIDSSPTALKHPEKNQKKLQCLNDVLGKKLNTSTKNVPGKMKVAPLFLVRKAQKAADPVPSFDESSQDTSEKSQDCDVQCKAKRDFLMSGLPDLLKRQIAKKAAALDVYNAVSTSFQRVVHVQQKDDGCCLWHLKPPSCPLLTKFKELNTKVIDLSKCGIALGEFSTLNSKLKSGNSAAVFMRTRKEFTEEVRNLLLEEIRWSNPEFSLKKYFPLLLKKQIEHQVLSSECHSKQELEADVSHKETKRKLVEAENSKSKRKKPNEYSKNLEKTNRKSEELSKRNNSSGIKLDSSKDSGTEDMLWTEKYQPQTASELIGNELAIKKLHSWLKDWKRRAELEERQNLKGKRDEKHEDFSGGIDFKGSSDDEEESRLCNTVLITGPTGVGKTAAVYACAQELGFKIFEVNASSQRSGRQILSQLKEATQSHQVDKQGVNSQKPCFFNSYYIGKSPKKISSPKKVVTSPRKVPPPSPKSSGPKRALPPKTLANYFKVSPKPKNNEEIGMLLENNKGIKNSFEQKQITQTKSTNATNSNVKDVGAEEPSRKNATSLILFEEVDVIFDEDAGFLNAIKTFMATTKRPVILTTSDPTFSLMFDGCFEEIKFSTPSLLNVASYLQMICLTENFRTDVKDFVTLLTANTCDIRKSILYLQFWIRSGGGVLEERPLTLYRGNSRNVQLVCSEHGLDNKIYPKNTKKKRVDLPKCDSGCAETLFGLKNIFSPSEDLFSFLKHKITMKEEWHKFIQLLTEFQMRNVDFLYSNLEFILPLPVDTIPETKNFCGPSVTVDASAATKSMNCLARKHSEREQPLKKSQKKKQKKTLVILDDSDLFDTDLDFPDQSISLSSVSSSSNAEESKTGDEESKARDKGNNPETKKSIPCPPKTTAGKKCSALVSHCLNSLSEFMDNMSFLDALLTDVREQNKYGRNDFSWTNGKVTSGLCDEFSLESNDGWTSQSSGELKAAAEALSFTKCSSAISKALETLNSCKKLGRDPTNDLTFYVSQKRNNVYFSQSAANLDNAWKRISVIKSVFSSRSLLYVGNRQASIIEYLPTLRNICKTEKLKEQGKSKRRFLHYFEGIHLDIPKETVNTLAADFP
Thyrotropin-releasing hormone receptor (Homo sapiens), sequence (P34981 whole entry, looked up): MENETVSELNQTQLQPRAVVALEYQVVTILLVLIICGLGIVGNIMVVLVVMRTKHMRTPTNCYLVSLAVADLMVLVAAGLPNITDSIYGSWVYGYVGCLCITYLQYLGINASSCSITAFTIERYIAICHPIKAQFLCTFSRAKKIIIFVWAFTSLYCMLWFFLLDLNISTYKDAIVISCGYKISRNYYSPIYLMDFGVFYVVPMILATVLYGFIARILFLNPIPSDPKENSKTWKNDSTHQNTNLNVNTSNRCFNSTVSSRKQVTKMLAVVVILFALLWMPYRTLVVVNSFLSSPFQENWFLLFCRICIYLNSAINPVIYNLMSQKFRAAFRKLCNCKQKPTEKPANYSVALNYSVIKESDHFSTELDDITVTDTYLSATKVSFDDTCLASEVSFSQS

For `CC1OC1P(=O)(O)O` (stereo not given), the Potency result in test [1], in test [2], in test [3], in test [5], in test [6] and in test [7] was “inactive” throughout. The compound was classed as inactive in test [4]. Further, the viability change in test [7] came out at 11.8%.

`O=C(c1ccc(Cl)cc1)N1CCN(c2ccc([N+](=O)[O-])c3ncccc23)CC1`: the Potency entry in test [1], in test [2], in test [3] and in test [5] was “inactive” throughout. Also, the Potency in test [6] is 20.6 µM (active).

On to `Cc1ccc(C(=O)O[C@H](C(=O)O)[C@@H](OC(=O)c2ccc(C)cc2)C(=O)O)cc1` (tested in a mixture with another compound), for which the Potency result in test [1], in test [2], in test [3], in test [5], in test [6] and in test [7] was “inactive” throughout. Also, the activation in test [8] was 1.25% (inactive). For the same compound, the viability change in test [7] is -3.95%.

`CCC1C(=O)OCC1Cc1cncn1C` (stereo not given): the Potency result in test [1], in test [2], in test [3], in test [5], in test [6] and in test [7] was “inactive” each time. For the same compound, the outcome in test [4] was inactive. Besides, the viability change in test [7] was 6.63% and 6.13%.

As for `CCOC(=O)C1=C(C)NC(C)=C(C(=O)OCC)C1c1c(F)c(F)c(F)c(F)c1F`, the Potency entry in test [1], in test [2] and in test [5] was “inactive” each time.

Consider `O=C1NC(=O)/C(=C/c2ccc(-c3ccc(F)cc3O)o2)S1`, for which, in test [2], the Potency result was “inactive”.

As for `C[N+]1(C)CCC(OC(=O)C(c2ccccc2)c2ccccc2)CC1`, the Potency result in test [1], in test [3], in test [5] and in test [7] was “inactive” in each case. In addition, the viability change in test [7] was 1.14%.

Consider `CN1C2CC(OC(=O)[C@H](CO)c3ccccc3)CC1C1OC12` (stereo not given in full), for which the Potency entry in test [2], in test [3], in test [5], in test [6] and in test [7] was “inactive” each time. In addition, in test [7], the viability change is -8.53%.

Take `O=C1/C(=C/c2ccsc2)CC/C1=C\c1cccs1`: the Potency result in test [2], in test [3], in test [6] and in test [7] was “inactive” in each case. In addition, in test [7], the viability change was -8.76%.

Regarding `C=C[C@H]1CN2CC[C@@H]1C[C@@H]2[C@@H](O)c1ccnc2ccc(OC)cc12`, the Potency entry in test [1], in test [2], in test [3], in test [6] and in test [7] was “inactive” each time. Also, the viability change in test [7] is -1.39%.

In the case of `Cn1ncc(S(=O)(=O)Cc2ccccc2)c(Br)c1=O`, the Potency entry in test [2], in test [3], in test [5] and in test [6] was “inactive” each time.

Regarding `C=CC(=O)c1ccc(CCCCCC)cc1`, the Potency entry in test [1], in test [2], in test [5], in test [6] and in test [7] was “inactive” in each case. The viability change in test [7] was -13%.

On to `CN1CCC[C@H]1c1cccnc1`, for which the Potency result in test [1], in test [3], in test [5], in test [6] and in test [7] was “inactive” each time. Also, in test [8], the activation was 0.5% (inactive). For the same compound, in test [7], the viability change is -3.72%.

For `Nc1ncnc2c1ncn2[C@@H]1O[C@H](COP(=O)(O)OP(=O)(O)OP(=O)(O)OP(=O)(O)OC[C@@H]2O[C@H](n3cnc4c(N)ncnc43)[C@@H](O)[C@H]2O)[C@@H](O)[C@H]1O`, the Potency in test [1] is 562 nM (active). In test [7], the Potency entry is “inactive” and the viability change came out at 2.98%.

In the case of `CCCC1(C)C(C#N)(C#N)C1(C#N)C#N`, the Potency result in test [2] and in test [3] was “inactive” throughout.

On to `CC(C)CC(NP(=O)(O)O[C@@H]1O[C@@H](C)[C@H](O)[C@@H](O)[C@H]1O)C(=O)NC(Cc1c[nH]c2ccccc12)C(=O)O` (stereo not given in full), for which the Potency result in test [3], in test [6] and in test [7] was “inactive” in each case. In test [7], the viability change was -0.0491%.

Consider `COc1ccc2c(c1)CCC1C2CC[C@@]2(C)C1CC[C@@H]2NCCCCCCN1C(=O)CCC1=O` (stereo not given in full), for which the Potency entry in test [2], in test [5] and in test [7] was “inactive” throughout. For the same compound, the viability change in test [7] was 2.91%.

`CCc1c(C(=O)NCCc2ccc(N3CCCCC3)cc2)[nH]c2ccc(Cl)cc12`: the Potency entry in test [2], in test [3], in test [5], in test [6] and in test [7] was “inactive” throughout. In test [7], the viability change was -7.76%.

Take `CN1CCN(c2cc3c(nn2)Oc2ccccc2N3C)CC1`: the call in test [4] was inactive.

`COc1cc(/C=C/C(=O)N2CCN(CC(=O)N3CCCC3)CC2)cc(OC)c1OC`: the compound was called inactive in test [4].

For `O=C(O)[C@H](O)[C@@H](O)[C@H](O)[C@H](O)CO`, the call in test [4] was inactive.

On to `CC1(C)C[C@@H]1C(=O)N/C(=C\CCCCSC[C@H](N)C(=O)O)C(=O)O`, for which the compound was classed as inactive in test [4].
